The target of assay [1] is Lysosomal acid glucosylceramidase (Homo sapiens) (UniProt P04062). The assay can be described thus: Glucocerebrosidase-p2 (AID 348; in the data active = potency below about 10 µM; also: potency is read from the fitted curve at half-maximal effect). The conditions noted are these: purified GBA, blue fluorogenic substrate, 40 min. A digest of the protocol:
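Normal human glucocerebrosidase (0.2 nM) with blue fluorogenic substrate (80 uM final) in citrate/phosphate pH 5.9 with 10mM sodium taurocholate, 0.01% tween-20; 40 min RT, NaOH/glycine stop; fluorescence Ex 365/Em 440; AC50 from a titration from 0.6 nM upwards.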

The nature of assay [2]: AP1 Signaling Pathway (AID 357).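 Also: ME-180 reporter cells stimulated with EGF at its EC50 level; % is scaled to controls: 0 for no effect and ±100 for the full control effect.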 The conditions noted are these: ME-180 AP-1-bla reporter, EGF-induced, beta-lactamase ratio, 5 h; at 7.69 µM (top of the series) unless noted. In outline:
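First, ME-180 AP-1-bla cells were cultured overnight at 37 °C in low-serum Opti-MEM. Next, titrated compounds with EC50 EGF were incubated 5 hours. Finally, CCF4 was added for 2.5 hours and the 460/530 nm ratio recorded.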

For assay [3], the target named is Cytochrome P450 1A2 (Homo sapiens) (UniProt P05177). The assay can be described thus: p450-cyp1a2 (AID 410; calls by dose curve; also: potency is read from the fitted curve at half-maximal effect). The conditions noted are these: recombinant CYP1A2, luciferin-ME demethylation, luminescence; series mostly up to 11.4 µM. A digest of the protocol: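 O-Demethylation of luciferin 6' methyl ether by human CYP1A2 is monitored as luciferase luminescence. Substrate sits at Km (100uM); enzyme is 20nM. Values are scaled to 57 uM furafylline as maximal inhibition.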
Sequence of Cytochrome P450 1A2 (Homo sapiens) (P05177 whole entry, looked up): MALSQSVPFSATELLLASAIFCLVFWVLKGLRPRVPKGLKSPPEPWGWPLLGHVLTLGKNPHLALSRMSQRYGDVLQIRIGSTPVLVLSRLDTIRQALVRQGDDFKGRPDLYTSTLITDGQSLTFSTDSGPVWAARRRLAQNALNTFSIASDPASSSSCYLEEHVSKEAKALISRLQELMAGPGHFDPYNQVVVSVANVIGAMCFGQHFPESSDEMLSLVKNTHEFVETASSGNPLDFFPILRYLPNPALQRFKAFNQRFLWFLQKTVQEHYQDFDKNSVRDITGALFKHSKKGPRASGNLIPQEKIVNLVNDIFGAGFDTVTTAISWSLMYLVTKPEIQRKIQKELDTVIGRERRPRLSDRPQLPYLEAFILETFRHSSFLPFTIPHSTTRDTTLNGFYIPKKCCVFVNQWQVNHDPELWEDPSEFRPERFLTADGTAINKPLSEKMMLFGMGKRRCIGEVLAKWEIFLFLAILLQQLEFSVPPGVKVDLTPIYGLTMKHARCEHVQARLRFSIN

A short description of assay [4]: NFAT Signaling Pathway (AID 444).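 Also: carbachol stimulus at about its EC50 of 1 µM final; % is scaled to controls: 0 for no effect and ±100 for the full control effect.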 The settings on record: Jurkat NFAT-bla M1, carbachol, beta-lactamase ratio, 5 h; at 7.69 µM (top of the series) unless noted. A digest of the protocol: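 Jurkat cells carrying an NFAT-driven β-lactamase reporter and co-transfected muscarinic M1 receptor were treated with compound plus carbachol (1 uM final, an EC50 level) for 5 h at 37 °C. CCF4 loading followed for 1 h at RT; 460/530 nm ratio gave %activity.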

The nature of assay [5]: Stat Signaling Pathway (AID 446).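 Also: ME-180 cervical cancer cells given 40 pM IL-6 alongside compound; SIE-controlled beta-lactamase reporter measured as 460/530 nm FRET emission ratio; % is scaled to controls: 0 for no effect and ±100 for the full control effect.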 The settings on record: ME-180 (cervical carcinoma) SIE beta-lactamase reporter, IL-6 stimulated, 5 h; at 7.69 µM (top of the series) unless noted. In outline: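 Normalization used AC90 stimulation (300 pM IL-6) and AC90 inhibition (125 nM pan-JAK inhibitor at 40 pM IL-6). The underlying signal is SIE-driven beta-lactamase in ME-180 cells after 5 h IL-6 exposure with compound.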

Assay [6] addresses Glucocorticoid receptor (Homo sapiens) (UniProt P04150). The assay can be described thus: GR-GFP Redistribution (AID 450;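 active = compounds whose dose series gives a full or clear partial fitted curve of increased nuclear translocation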; also: potency is read from the fitted curve at half-maximal effect). The conditions noted are these: U2OS GR-GFP nuclear translocation, laser cytometry, 2 h.
The target is the same in assay [7]. The assay can be described thus: GR-EFC Redistribution (AID 451; calls by dose curve; also: potency is read from the fitted curve at half-maximal effect). The settings on record: CHO-K1 GR-EFC translocation, beta-gal luminescence, 2 h. A digest of the protocol:
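CHO-K1 cells stably expressing nuclear-localized β-gal enzyme acceptor and GR fused C-terminally to the enzyme donor fragment; ligand-driven nuclear translocation restores β-gal by complementation. Compounds titrated up to 46 uM final, 2 h at 37 °C; luminescence read.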

Assay [8] addresses Mitogen-activated protein kinase 10 (Mus musculus) (UniProt Q61831). The assay can be described thus: JNK3 AlphaScreen Assay (AID 530).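 Also: kinase came from lysate of stimulated human HepG2 cells; % is scaled to controls: 0 for no effect and ±100 for the full control effect.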 The conditions noted are these: JNK3 lysate, c-Jun phosphorylation; series mostly up to 11.4 µM. A digest of the protocol: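 Phosphorylation of biotinylated GST-cJun(1-79) at Ser73 is measured by AlphaScreen proximity luminescence. Enzyme is JNK3 in HepG2 lysates activated with interleukin-1beta and tumor necrosis factor alpha; ATP is 10 uM final.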
Background: Bead proximity is the source of the signal in Alpha formats.

Assay [9] concerns the target 3',5'-cyclic-AMP phosphodiesterase 4B (Homo sapiens) (UniProt Q07343). The assay can be described thus: qHTS Assay for Inhibitors of PDE-IV (AID 607; active = well fitted activation curve with a large enough effect in the main read-out, with a control signal flat, not every such curve was filed as active; also: % of control where 0% means no effect). The conditions noted are these: HEK293 ACTOne CNG channel cells, membrane potential fluorescence; series mostly up to 22.9 µM. A digest of the protocol: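 HEK293 ACTOne cells with CNG channel (1000/well), endogenous PDE4; membrane potential dye, compounds up to 22.9 uM final. Fluorescence Ex 535/Em 590; RO 20-1724 (100 uM final) as reference.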

Unmarked numbers belong to inactive results. Inconclusive results are not listed. Activity calls are given as the source filed them. Unless noted, calls follow the shape of the dose curve; as a rule, active = well fitted curve in either direction with a large enough effect (not every such curve was filed as active); inconclusive = small, poorly fitted or top-dose-only effect, or another doubt; inactive = flat fitted curve, though single readings scatter.

Sequence of Lysosomal acid glucosylceramidase (Homo sapiens) (P04062 whole entry, looked up): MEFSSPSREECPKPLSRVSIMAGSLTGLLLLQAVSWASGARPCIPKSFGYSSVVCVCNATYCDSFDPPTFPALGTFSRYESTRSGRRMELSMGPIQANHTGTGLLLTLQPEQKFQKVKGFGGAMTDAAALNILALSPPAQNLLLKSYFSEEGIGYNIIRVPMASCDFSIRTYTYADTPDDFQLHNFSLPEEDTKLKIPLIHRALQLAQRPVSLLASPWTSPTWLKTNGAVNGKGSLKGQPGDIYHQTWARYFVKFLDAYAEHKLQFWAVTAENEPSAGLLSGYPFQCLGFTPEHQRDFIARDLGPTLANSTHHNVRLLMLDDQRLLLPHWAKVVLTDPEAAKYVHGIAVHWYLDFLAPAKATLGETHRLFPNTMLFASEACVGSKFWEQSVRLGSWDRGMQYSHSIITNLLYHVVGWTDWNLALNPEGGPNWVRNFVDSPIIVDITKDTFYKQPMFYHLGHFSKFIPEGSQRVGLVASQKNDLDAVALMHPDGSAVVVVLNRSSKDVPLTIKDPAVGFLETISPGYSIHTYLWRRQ
Sequence of 3',5'-cyclic-AMP phosphodiesterase 4B (Homo sapiens) (Q07343 whole entry, looked up): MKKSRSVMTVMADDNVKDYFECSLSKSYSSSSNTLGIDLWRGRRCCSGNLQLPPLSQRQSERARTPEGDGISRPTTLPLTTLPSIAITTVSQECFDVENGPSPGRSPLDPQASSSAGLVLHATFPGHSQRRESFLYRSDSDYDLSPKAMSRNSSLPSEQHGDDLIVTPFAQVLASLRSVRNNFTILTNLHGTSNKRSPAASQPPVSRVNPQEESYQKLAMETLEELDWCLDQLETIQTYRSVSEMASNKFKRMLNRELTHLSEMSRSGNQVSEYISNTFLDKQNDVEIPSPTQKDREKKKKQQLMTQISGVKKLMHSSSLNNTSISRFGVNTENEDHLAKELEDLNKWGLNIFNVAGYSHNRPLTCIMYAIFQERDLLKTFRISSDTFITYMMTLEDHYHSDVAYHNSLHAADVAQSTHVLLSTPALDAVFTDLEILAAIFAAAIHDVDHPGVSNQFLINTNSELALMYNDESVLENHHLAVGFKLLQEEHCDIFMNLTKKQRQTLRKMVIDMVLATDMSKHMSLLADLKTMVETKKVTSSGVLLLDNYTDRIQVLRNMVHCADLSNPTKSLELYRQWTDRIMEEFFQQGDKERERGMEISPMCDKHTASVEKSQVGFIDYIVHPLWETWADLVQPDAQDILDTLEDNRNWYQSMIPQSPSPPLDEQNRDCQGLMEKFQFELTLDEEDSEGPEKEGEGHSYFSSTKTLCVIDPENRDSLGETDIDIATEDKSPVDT
Sequence of Glucocorticoid receptor (Homo sapiens) (P04150 whole entry, looked up): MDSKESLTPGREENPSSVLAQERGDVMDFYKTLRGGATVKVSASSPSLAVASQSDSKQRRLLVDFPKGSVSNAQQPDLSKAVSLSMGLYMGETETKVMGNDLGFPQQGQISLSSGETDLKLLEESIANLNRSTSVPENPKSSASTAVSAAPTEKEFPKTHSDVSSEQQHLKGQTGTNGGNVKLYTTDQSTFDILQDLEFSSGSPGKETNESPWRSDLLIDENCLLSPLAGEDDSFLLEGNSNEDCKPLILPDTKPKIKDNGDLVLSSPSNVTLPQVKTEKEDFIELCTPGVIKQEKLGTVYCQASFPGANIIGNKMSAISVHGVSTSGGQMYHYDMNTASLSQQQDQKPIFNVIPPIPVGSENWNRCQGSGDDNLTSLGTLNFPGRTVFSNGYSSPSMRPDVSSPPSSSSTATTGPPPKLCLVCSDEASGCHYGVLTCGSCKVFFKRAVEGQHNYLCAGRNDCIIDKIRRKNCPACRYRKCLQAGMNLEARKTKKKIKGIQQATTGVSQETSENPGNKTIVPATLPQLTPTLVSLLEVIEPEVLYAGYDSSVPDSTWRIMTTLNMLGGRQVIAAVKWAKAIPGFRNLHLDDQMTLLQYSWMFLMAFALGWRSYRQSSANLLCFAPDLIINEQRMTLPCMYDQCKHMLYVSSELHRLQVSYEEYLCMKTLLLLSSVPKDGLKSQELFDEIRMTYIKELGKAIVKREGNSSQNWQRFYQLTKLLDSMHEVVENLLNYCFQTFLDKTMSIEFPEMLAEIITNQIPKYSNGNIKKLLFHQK

Take `O=C(O)CSc1cc(-c2ccccc2)nc2ccccc12`: the values for the Potency in assay [1], in [6] and in assay [7] were greater than 11.4 µM, greater than 46 µM and greater than 9.22 µM, respectively. Also, the values for the activity change, negative = inhibition in assay [2], in assay [3] and in assay [4] were 4.39%, -4.7% [at 2.29 µM] and 10.2%, respectively. Moreover, the activity, negative = inhibition in [5] was -6.65%. The Potency entry in assay [8] and in [9] was “inactive” throughout.

As to `CC(C)=NNc1ncnc2nc[nH]c12`, the Potency in [1] is greater than 11.4 µM; in assay [3] it was 0.794 µM (active); in [6] it was greater than 46 µM; in [7], greater than 9.22 µM. The activity change, negative = inhibition in assay [2] was -3.94%; in [4], 3.34%. In addition, the activity, negative = inhibition in [5] is 8.2%. The Potency result in assay [8] and in [9] was “inactive” throughout.

Consider `Nc1cc(S(=O)(=O)O)cc2ccc(S(=O)(=O)O)cc12`, for which the Potency in assay [1] was greater than 11.4 µM; in assay [6] it was greater than 46 µM; in assay [7] it was greater than 9.22 µM. In addition, the activity change, negative = inhibition in assay [2] was 1.79%; in assay [3] it was -18.1% [at 2.29 µM]; in assay [4], 2.43%. The activity, negative = inhibition in assay [5] was -1.78%. The Potency result in assay [8] and in assay [9] was “inactive” throughout.

With `CC(C)(C)OC(=O)[C@H]([C@@H]1N[C@@H](C(=O)O)C(C)(C)S1)N1C(=O)c2ccccc2C1=O`, the Potency in assay [1] is greater than 11.4 µM; in [6], greater than 46 µM; in assay [7], greater than 9.22 µM. The activity change, negative = inhibition was -0.34% in assay [2], -1.4% [at 2.29 µM] in assay [3] and -5.29% in [4]. Further, the activity, negative = inhibition in [5] was 3.62%. For the same compound, the Potency result in assay [8] and in assay [9] was “inactive” throughout.

Turning to `N[C@H]1[C@@H](C(=O)O)[C@H]2C=C[C@H]1C2`, the Potency in assay [1] was greater than 11.4 µM; in [6], greater than 46 µM; in assay [7] it was greater than 9.22 µM. Also, the results for the activity change, negative = inhibition in assay [2] and in assay [4] were 7.53% and 24.6%, respectively. For the same compound, the Potency entry in assay [3], in assay [8] and in assay [9] was “inactive” each time. For the same compound, in [5], the activity, negative = inhibition is 7.88%.

Consider `NCCSCCc1ccccc1`, for which the Potency is greater than 11.4 µM in assay [1], 5.01 µM (active) in assay [3], greater than 46 µM in assay [6] and greater than 9.22 µM in assay [7]. Also, the activity change, negative = inhibition in assay [2] was -3.04%; in assay [4] it was 3.22%. The activity, negative = inhibition in [5] is 4.42%. For the same compound, the Potency entry in assay [8] and in assay [9] was “inactive” in each case.

Take `Nc1nc2c(C(=O)NCc3cccs3)nnn2c2cccc(Cl)c12`: the Potency was greater than 11.4 µM in assay [1], 1 µM (active) in assay [3], greater than 46 µM in assay [6] and greater than 9.22 µM in assay [7]. Further, the values for the activity change, negative = inhibition in assay [2] and in [4] were 2.54% and -1.34%, respectively. Moreover, the activity, negative = inhibition in assay [5] is -2.31%. Besides, the Potency result in assay [8] and in [9] was “inactive” in each case.

For the compound `C[C@@H](N1CCOCC1)[C@@](O)(c1ccccc1)c1ccccn1`, the figures for the Potency in assay [1], in assay [6] and in [7] were greater than 11.4 µM, greater than 46 µM and greater than 9.22 µM, respectively. In addition, the activity change, negative = inhibition in assay [2] was 2.55%; in [3], -2.5% [at 2.29 µM]; in assay [4], 12.6%. In addition, the activity, negative = inhibition in [5] is 4.17%. The Potency entry in [8] and in assay [9] was “inactive” in each case.

For the compound `O=C1CN2CCN(CC2)CC(=O)Nc2ccc(cc2)S(=O)(=O)c2ccc(cc2)NC(=O)CN2CCN(CC2)CC(=O)Nc2ccc(cc2)S(=O)(=O)c2ccc(cc2)N1`, the Potency in [1] was greater than 11.4 µM; in assay [6], greater than 46 µM; in [7], greater than 9.22 µM. For the same compound, the activity change, negative = inhibition in assay [2] is 5.33%; in assay [4] it was 5.58%. Moreover, the Potency entry in assay [3], in [8] and in assay [9] was “inactive” throughout. For the same compound, the activity, negative = inhibition in assay [5] is 12.3%.

Consider `Nc1ncnc2c1ncn2[C@H]1O[C@@H](C(=O)OCCO)[C@@H](O)[C@H]1O`, for which the figures for the Potency in assay [1], in assay [6] and in assay [7] were greater than 11.4 µM, greater than 46 µM and greater than 9.22 µM, respectively. Further, the activity change, negative = inhibition was 1.75% in assay [2] and 21.4% in assay [4]. In addition, the Potency result in [3], in assay [8] and in [9] was “inactive” in each case. In addition, in assay [5], the activity, negative = inhibition was 25.7%.

For `CC1(C)O[C@@H]2O[C@H]([C@@H]3COC(C)(C)O3)[C@H](N)[C@H]2O1`, the Potency in assay [1] is greater than 11.4 µM; in assay [6] it was greater than 46 µM; in assay [7], greater than 9.22 µM. In addition, the activity change, negative = inhibition is 5.74% in assay [2], 8.7% [at 2.29 µM] in [3] and 10.1% in [4]. Also, in assay [5], the activity, negative = inhibition was 5.21%. Moreover, the Potency result in [8] and in assay [9] was “inactive” throughout.

On to `O=C(NCc1cccnc1)[C@@H]1[C@@H](C(=O)O)[C@H]2CC[C@@H]1O2`, for which the Potency is greater than 11.4 µM in assay [1], greater than 46 µM in assay [6] and greater than 9.22 µM in assay [7]. In addition, the activity change, negative = inhibition in assay [2] is 1.51%; in [4], 4.54%. For the same compound, the Potency entry in [3], in assay [8] and in [9] was “inactive” throughout. Also, the activity, negative = inhibition in [5] was 11.6%.

In the case of `S=C(S)NCCN1CCNCC1`, the Potency in assay [1] was greater than 11.4 µM; in assay [6] it was greater than 46 µM; in assay [7], greater than 9.22 µM. Besides, the activity change, negative = inhibition in assay [2] is -1.68%; in assay [4] it was -3.23%. Besides, the Potency result in assay [3], in assay [8] and in [9] was “inactive” each time. Further, the activity, negative = inhibition in assay [5] is -9.45%.

Consider `Cc1ccc(-[n+]2cc(=O)o[nH]2)cc1`, for which the Potency was greater than 11.4 µM in [1], 3.98 µM (active) in assay [3], greater than 46 µM in assay [6] and greater than 9.22 µM in assay [7]. The activity change, negative = inhibition in assay [2] is 4.74%; in [4], -24.7%. In assay [5], the activity, negative = inhibition was 12.6%. The Potency entry in assay [8] and in assay [9] was “inactive” in each case.
